High-throughput results as filed in PubChem BioAssay.
SENP7 inh – SENP7 protease inhibition; Q9BQF6; recombinant SENP7, Z-RLRGG-aminoluciferin luminescence, 40 min; inhibition, % at 5 µM; hit rate 1.5% among 330,000; AID 434973;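 active = inhibition above about 50% at the single test dose, limit read from the data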;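 also: plate controls were DMSO with enzyme for no effect and no enzyme buffer wells for full effect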
SENP8 block-1 – SENP8 (human) protease inhibition | hit rate 0.64% among 360,000 | recombinant SENP8, Nedd8 substrate fluorescence | Q96LD8 | inhibition, % at 20 µM; in the data active = inhibition mostly above about 40%, no sharp cut-off; inactive = mostly below about 27%
Platelet DG rel – platelet dense granule release activity | human platelet-rich plasma, SFLLRN dense granule ATP release, luminescence | inhibition, %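 (compounds screened at 7.5 µM in platelet-rich plasma)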 | hit rate 0.22% among 300,000 | AID 1663;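 active = mean replicate score, as percent of positive control, at or above 50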
SENP8 block-2 – inhibitors of human SENP8 protease; hit rate 1.2% among 330,000; purified SENP8, Z-RLRGG-aminoluciferin cleavage, luminescence; inhibition, % at 10 µM; Q96LD8; AID 2540; in the data active = inhibition above about 50%
SENP6 inh – inhibitors of human SENP6 protease. Q9GZR1. Recombinant SENP6 catalytic domain, aminoluciferin luminescence. inhibition, % at 10 µM. hit rate 1.8% among 330,000. AID 2599;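 active = inhibition above about 50% at the single tested dose, limit read from the data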;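 also: plate controls were DMSO wells with enzyme for no effect and DMSO wells lacking enzyme for full effect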
Target sequence (Q9GZR1 628-1112 limits assumed): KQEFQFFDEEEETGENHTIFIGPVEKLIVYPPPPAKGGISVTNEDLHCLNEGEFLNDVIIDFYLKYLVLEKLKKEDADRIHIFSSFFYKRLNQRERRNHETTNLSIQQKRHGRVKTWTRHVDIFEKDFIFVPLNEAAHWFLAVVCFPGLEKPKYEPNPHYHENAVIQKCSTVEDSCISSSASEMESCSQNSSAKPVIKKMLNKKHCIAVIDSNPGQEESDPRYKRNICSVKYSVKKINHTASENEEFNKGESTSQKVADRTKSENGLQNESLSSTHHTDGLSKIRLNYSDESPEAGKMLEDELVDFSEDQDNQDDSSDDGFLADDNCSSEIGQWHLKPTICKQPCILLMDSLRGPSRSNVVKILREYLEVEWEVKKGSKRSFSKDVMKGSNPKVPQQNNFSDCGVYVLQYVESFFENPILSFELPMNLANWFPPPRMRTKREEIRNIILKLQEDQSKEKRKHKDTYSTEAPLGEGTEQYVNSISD
SENP8 conf – human SENP8 inhibition, confirmed; shares compounds with SENP7 inh; Recombinant SENP8, Z-RLRGG-aminoluciferin luminescence, 60 min; inhibition, % at 12.5 µM; hit rate 40% among 6,200; AID 488912;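 active = mean inhibition across replicates above about 50%, limit read from the data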
SENP6 confirm – confirmation of human SENP6 protease inhibitors; shares compounds with SENP7 inh; recombinant SENP6, Z-RLRGG-aminoluciferin luminescence; inhibition, % at 12.5 µM; hit rate 58% among 6,200; AID 488915
SENP7 conf – confirmation of human SENP7 protease inhibitors; recombinant SENP7, Z-RLRGG-aminoluciferin luminescence, 40 min; AID 488917; hit rate 69% among 6,200; shares compounds with SENP7 inh; inhibition, % at 12.5 µM
Casp3 SENP sel – inhibits human caspase-3 in SENP selectivity test; hit rate 60% among 6,200; AID 488918; purified caspase-3, Z-DEVD-aminoluciferin luminescence, 60 min; shares compounds with SENP7 inh; inhibition, % at 12.5 µM;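 active = mean inhibition above about 50%, limit read from the data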;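 also: plate controls were enzyme with DMSO for no effect and wells without caspase-3 for full effect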
SENP luc ctr – interferes with luciferase luminescence in SENP counter-screen | shares compounds with SENP7 inh | Pre-incubated SENP8/Z-RLRGG-aminoluciferin, luciferase luminescence interference | inhibition, % at 12.5 µM | hit rate 39% among 6,200 | AID 488919;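 active = mean inhibition above about 50% when retested at one dose, limit read from the data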;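 also: plate controls were DMSO wells with completed reaction for no effect and substrate without enzyme for full effect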
Active calls of the source: *; . = no result shown. Most compounds without a hit are left out; they make up all but 2.4% or so of the library.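 The calls were made as follows, unless noted: active = mean inhibition above about 50% in the one-dose retest (limit read from the data); inactive = the rest.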

SMILES | SENP7 inh | SENP8 block-1 | Platelet DG rel | SENP8 block-2 | SENP6 inh | SENP8 conf | SENP6 confirm | SENP7 conf | Casp3 SENP sel | SENP luc ctr
CN(C)C(=O)CN1CCN(Cc2nc(CC3CC3)no2)CC1 | 2.5 | 12.7 | -1.7 | 6.1 | 73.0* | 4.6 | -2.4 | -2.1 | -2.9 | 0.1
CCOc1ccc(C(=O)Nc2cccc(C(=O)O)c2)cc1Cl | 100.1* | 19.0 | 5.8 | 96.9* | 95.0* | 98.4* | 99.3* | 102.5* | 89.9* | 98.3*
CC1CCN(C(=O)CSc2nc(N)c(NC(=O)c3ccccc3)c(=O)[nH]2)CC1 | 1.3 | -47.5 | 12.5 | 8.1 | -10.9 | . | . | . | . | .
CC(=O)Nc1ccc(NC(=O)CSc2nnc(NC(=O)c3cccc(F)c3)s2)cc1 | 51.6* | -72.9 | 23.3 | 67.7* | 76.7* | 61.6* | 70.1* | 91.1* | 81.5* | 18.7
NC(=O)c1ccccc1OCC(=O)Nc1ccc(Cl)c(Cl)c1 | 26.6 | 12.8 | 7.0 | 17.6 | 51.6* | 15.3 | 21.1 | 63.6* | 23.8 | 11.0
CC1(C(=O)Nc2ccc3c(c2)OCCO3)CN(S(C)(=O)=O)CC(=O)N1CCCn1ccnc1 (centres undefined) | . | 24.0 | . | . | . | . | . | . | . | .
O=C(Nc1cccc(O)c1)c1cc(-c2ccc3c(c2)OCO3)on1 | 100.8* | -11.9 | 95.1* | 89.5* | 95.6* | 14.8 | 95.1* | 36.3 | 76.8* | 1.5
COC(=O)c1ccsc1NC(=O)CCc1ccccc1 | 87.2* | 1.5 | 7.7 | 87.2* | 87.6* | 90.5* | 91.3* | 100.4* | 91.3* | 65.6*
COc1ccc(C2=NN(S(C)(=O)=O)C(c3cccs3)C2)cc1 (centres undefined) | 45.6 | 11.4 | 5.1 | 30.2 | -9.6 | . | . | . | . | .
COC(=O)c1sccc1N/N=C/c1cccc(OC)c1O | 98.7* | -402.1 | 31.7 | 92.2* | 93.9* | 7.7 | 78.1* | 86.6* | 69.9* | 30.6
COc1nc(-c2cnccn2)sc1C | 1.8 | -109.2 | 4.4 | 5.5 | -21.6 | . | . | . | . | .
O=[N+]([O-])c1ccc(O)c(C=NN2CCCCC2)c1 | . | 26.1 | . | . | . | . | . | . | . | .
Cc1cccn2cc(-c3ccc(F)cc3)cc12 | 1.8 | -309.6 | -0.4 | 6.9 | -6.1 | . | . | . | . | .
COC(=O)c1sccc1NC(=O)Cc1ccc(Br)cc1 | 21.4 | 11.3 | 1.0 | 39.7 | 58.6* | 59.9* | 56.0* | 47.6 | 47.9 | 40.4
CC(C)(C)OC(=O)NCCCCCNC(=O)c1ncn(Cc2ccccc2)c1C(=O)NCCCCCNC(=O)OC(C)(C)C | -5.0 | 1.0 | . | -12.9 | -10.9 | . | . | . | . | .
CC(NC(=O)COC(=O)c1ccccc1SCC(=O)N1CCCC1)c1ccccc1 (centres undefined) | -5.8 | -7.2 | -1.4 | 4.9 | -6.1 | . | . | . | . | .
O=C(Nc1ccc(N2CCCCC2)cc1)c1ccccc1 | 89.7* | 13.8 | 27.8 | 75.1* | 83.9* | 5.2 | 85.0* | 97.5* | 91.9* | 28.8
CC(=O)C1CCC2C3CCC4=CC(=O)C=CC4(C)C3C(=O)CC12C (centres undefined) | . | 4.7 | . | . | . | . | . | . | . | .
CCc1c(C)nc2cc(-c3ccccc3)[nH]n2c1=O | 2.7 | -142.7 | 0.0 | -7.5 | 1.3 | . | . | . | . | .
C/C(=N\NC(=O)c1cc2ccccc2cc1O)c1ccc(C)o1 | 63.2* | -229.1 | 22.1 | 67.7* | 84.1* | 79.5* | 78.1* | 94.6* | 90.0* | 46.7
Cc1cccc(-c2cnn(-c3cccc([N+](=O)[O-])c3)c2N)c1 | 1.8 | 15.3 | -1.9 | -7.6 | 5.3 | . | . | . | . | .
O=C(/C=C/c1cccc(F)c1)N1CCc2ccccc21 | 94.5* | 31.0 | 36.7 | 72.1* | 74.0* | -24.5 | -13.8 | -3.3 | -6.1 | -6.7
C=C(C)COc1ccc(-c2ncncc2-c2ccccc2OC)c(O)c1 | -6.1 | 12.4 | -1.2 | 84.6* | 1.7 | -1.5 | 6.0 | 1.8 | 0.5 | 1.1
O=C(O)c1ccc(NC2=C(N3CCOCC3)C(=O)c3ccccc3C2=O)cc1 | 3.3 | 53.4* | 18.7 | 11.7 | 42.7 | . | . | . | . | .
